This is an account of results in publication PMC7862700, “An all-to-all approach to the identification of sequence-specific readers for epigenetic DNA modifications on cytosine”.

Test in all cases: DAPPL (digital affinity profiling via proximity ligation, sequencing); 10 mM Tris-HCl pH 7.5, 50 mM NaCl, 1 mM DTT, 4% glycerol, room temperature, 30 min; GST-TFs on glutathione beads, 16-mer random dsDNA library, 0.1% formaldehyde crosslink after washing; high values mean tight binding
Holding throughout (conditions): protein: recombinant; tags: N-terminal GST; dsDNA, one strand shown

One assay deals with T1, FLI1 (Homo sapiens, UniProt Q01543 1-452).
T1 sequence: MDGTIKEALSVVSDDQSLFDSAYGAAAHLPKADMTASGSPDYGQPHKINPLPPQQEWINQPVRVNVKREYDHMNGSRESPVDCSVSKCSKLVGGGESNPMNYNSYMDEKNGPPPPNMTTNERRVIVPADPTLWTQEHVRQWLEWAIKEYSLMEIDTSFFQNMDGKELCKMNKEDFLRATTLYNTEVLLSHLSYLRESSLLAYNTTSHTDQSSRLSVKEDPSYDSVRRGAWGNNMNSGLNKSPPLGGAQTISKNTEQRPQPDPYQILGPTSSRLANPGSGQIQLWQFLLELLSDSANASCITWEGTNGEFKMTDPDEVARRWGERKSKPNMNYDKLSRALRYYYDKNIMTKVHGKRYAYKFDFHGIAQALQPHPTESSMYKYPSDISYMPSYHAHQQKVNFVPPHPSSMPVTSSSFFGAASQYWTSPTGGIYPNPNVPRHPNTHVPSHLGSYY
The essentials:
(§1)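 Pools of DNA-barcoded human transcription factors, expressed in yeast as GST fusions on glutathione beads and combined with a tag-only sample, were incubated with 200 nmole of a 16-mer random double-stranded DNA library. Incubation took 30 min at room temperature in Tris/NaCl/DTT/glycerol buffer and was followed by washing, 0.1% formaldehyde crosslinking, proximity ligation (BsaI/T4 ligase, 1 h, 37 °C), PCR amplification and sequencing on an Illumina NextSeq500. Binding signal is the ratio of a hexamer's read frequency for a factor to its frequency for the tag-only sample.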

The next assay addresses T2, ELK1 (Homo sapiens, UniProt P19419 1-428).
T2 sequence: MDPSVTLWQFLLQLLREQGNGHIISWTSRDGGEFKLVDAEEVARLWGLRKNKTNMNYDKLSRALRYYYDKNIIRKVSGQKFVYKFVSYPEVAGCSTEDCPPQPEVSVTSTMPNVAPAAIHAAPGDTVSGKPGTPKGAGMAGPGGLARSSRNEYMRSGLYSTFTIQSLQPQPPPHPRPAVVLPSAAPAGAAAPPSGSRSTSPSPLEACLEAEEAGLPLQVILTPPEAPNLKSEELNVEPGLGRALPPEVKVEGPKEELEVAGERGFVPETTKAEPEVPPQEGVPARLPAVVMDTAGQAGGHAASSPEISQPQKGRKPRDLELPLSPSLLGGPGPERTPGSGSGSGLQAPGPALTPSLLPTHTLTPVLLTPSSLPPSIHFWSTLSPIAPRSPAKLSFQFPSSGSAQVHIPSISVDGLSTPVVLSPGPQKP
Summed up: as §1

The target of the next assay is T3, GABPA (Homo sapiens, UniProt Q06546 1-454).
T3 sequence: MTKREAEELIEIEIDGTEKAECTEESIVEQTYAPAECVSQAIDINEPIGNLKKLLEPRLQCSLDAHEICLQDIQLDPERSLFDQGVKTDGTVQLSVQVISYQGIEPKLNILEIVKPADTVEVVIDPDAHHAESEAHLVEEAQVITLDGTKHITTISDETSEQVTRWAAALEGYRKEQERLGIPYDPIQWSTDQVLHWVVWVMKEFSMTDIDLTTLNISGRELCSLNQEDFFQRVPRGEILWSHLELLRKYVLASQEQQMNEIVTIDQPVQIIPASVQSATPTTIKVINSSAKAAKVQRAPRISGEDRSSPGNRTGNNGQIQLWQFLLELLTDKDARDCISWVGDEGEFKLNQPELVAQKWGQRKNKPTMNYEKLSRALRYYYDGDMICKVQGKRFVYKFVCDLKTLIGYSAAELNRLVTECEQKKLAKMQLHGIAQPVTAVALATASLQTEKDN
Summed up:
as §1

For another assay, the target named is T4, ERG (Homo sapiens, UniProt P11308 1-479).
T4 sequence: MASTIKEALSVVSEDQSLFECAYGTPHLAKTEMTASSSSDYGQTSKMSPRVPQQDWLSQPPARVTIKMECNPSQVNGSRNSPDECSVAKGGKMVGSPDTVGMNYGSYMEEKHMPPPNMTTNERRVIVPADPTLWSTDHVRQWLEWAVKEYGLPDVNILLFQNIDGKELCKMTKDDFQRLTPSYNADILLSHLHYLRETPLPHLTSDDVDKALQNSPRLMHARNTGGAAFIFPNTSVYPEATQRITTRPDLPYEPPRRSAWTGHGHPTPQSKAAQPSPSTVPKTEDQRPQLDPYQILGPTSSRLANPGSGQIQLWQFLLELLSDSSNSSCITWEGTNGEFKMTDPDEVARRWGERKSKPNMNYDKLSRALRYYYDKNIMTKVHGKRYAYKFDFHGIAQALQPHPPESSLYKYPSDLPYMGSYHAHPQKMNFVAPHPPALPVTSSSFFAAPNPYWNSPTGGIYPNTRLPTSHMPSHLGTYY
The essentials: as §1

The target of the next assay is ELF1 (Homo sapiens, UniProt P32519 1-619). The essentials: as §1
Another assay concerns the target T5, EHF (Homo sapiens, UniProt Q9NZC4 1-300).
T5 sequence: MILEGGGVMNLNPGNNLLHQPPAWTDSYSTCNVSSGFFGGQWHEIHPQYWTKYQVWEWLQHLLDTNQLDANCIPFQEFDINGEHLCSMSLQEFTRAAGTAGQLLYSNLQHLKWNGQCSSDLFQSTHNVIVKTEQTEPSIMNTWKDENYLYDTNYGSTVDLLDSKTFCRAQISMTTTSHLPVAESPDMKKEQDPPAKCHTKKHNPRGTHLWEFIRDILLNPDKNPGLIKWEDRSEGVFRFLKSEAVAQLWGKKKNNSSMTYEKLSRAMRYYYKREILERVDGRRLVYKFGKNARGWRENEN
Summed up: as §1

The next assay has as its target SPIB (Homo sapiens, UniProt Q01892 1-262). Summed up:
as §1

A further assay concerns the target T6, FEV (Homo sapiens, UniProt Q99581 1-238).
T6 sequence: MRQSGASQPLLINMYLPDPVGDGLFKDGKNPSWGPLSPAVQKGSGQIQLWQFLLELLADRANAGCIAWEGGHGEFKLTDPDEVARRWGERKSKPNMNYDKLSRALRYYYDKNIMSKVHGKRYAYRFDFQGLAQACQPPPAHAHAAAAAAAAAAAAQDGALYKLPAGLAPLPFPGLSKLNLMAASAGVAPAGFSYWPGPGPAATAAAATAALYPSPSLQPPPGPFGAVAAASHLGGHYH
Summed up: as §1

Another assay has as its target ETV5 (Homo sapiens, UniProt P41161 1-510). Summed up: as §1
Another assay concerns the target T7, SPIC (Homo sapiens, UniProt Q8N5J4 1-248).
T7 sequence: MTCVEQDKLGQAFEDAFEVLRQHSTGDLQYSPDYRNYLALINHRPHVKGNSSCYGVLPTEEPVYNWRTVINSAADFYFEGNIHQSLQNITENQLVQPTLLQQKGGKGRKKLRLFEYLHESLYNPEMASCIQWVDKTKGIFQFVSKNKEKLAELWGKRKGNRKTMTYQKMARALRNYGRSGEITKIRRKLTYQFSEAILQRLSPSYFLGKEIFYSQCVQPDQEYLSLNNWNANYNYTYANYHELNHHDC
Summed up: as §1

For a further assay, the target named is ELF4 (Homo sapiens, UniProt Q99607 1-663). The essentials: as §1
A further assay deals with ETV1 (Homo sapiens, UniProt P50549 1-477). Summed up: as §1
The next assay has as its target T8, ERF (Homo sapiens, UniProt P50548 1-548).
T8 sequence: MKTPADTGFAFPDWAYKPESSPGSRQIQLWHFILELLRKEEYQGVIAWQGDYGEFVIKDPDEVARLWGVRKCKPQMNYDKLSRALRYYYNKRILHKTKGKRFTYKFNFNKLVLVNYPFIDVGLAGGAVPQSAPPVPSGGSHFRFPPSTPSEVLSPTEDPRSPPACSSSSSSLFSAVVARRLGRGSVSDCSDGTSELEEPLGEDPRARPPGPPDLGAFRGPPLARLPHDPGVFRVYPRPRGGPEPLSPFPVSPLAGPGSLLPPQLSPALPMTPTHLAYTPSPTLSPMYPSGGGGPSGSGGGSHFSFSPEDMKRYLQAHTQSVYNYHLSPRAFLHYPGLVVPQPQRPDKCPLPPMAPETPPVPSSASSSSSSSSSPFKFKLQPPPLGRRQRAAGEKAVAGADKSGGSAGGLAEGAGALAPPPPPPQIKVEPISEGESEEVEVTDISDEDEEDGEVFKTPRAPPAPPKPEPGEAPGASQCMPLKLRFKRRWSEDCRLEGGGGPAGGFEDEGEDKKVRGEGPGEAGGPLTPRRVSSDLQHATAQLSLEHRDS
The essentials:
as §1

A further assay concerns the target T9, ETV3L (Homo sapiens, UniProt Q6ZN32 1-361).
T9 sequence: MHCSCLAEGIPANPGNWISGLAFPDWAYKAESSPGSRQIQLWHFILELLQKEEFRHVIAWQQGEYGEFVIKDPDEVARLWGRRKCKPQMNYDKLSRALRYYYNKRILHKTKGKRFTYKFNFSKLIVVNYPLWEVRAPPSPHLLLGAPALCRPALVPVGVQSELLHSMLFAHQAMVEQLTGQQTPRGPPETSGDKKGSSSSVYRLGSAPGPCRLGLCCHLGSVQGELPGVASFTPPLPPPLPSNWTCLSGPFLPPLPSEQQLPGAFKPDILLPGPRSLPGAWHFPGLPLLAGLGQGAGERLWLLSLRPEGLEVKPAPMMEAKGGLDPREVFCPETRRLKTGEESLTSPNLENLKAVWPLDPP
The essentials: as §1

Another assay deals with T10, ETS2 (Homo sapiens, UniProt P15036 1-469).
T10 sequence: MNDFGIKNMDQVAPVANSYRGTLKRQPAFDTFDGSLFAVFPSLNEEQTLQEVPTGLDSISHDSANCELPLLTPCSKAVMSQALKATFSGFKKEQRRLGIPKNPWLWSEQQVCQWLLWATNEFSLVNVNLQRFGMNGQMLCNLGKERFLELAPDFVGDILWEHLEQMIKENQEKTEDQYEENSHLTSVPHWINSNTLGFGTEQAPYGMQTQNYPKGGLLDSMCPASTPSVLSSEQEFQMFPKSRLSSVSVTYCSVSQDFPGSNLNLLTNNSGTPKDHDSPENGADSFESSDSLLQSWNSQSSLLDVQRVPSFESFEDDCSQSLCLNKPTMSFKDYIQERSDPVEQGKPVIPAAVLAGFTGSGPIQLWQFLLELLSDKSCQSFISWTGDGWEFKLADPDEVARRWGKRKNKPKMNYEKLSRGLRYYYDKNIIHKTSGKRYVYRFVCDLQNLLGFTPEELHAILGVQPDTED
Summed up: as §1

The next assay has as its target T11, SPDEF (Homo sapiens, UniProt O95238 1-335).
T11 sequence: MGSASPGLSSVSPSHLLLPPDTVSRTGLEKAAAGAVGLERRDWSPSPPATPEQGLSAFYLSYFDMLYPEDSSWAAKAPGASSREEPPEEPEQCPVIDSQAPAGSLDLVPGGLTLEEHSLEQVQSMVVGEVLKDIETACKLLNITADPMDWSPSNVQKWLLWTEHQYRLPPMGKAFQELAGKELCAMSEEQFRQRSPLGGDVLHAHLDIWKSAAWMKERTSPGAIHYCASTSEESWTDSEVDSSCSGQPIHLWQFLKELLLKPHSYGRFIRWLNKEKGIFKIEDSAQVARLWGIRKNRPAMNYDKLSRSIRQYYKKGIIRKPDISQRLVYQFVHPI
Summed up:
as §1

A further assay has as its target T12, ETV3 (Homo sapiens, UniProt P41162-2 1-143).
T12 sequence: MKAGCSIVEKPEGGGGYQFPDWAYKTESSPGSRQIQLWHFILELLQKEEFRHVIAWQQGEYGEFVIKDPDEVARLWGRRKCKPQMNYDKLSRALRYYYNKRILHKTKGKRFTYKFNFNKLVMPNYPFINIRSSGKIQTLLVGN
The essentials: as §1

Sequence of SPIB (Q01892 whole entry): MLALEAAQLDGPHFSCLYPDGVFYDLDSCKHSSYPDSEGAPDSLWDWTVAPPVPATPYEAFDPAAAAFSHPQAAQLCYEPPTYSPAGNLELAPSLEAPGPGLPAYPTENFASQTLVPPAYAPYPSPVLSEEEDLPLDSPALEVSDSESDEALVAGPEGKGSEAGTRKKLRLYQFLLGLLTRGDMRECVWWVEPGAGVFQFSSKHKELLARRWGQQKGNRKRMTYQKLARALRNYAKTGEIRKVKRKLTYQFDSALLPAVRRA
Sequence of ETV1 (P50549 whole entry): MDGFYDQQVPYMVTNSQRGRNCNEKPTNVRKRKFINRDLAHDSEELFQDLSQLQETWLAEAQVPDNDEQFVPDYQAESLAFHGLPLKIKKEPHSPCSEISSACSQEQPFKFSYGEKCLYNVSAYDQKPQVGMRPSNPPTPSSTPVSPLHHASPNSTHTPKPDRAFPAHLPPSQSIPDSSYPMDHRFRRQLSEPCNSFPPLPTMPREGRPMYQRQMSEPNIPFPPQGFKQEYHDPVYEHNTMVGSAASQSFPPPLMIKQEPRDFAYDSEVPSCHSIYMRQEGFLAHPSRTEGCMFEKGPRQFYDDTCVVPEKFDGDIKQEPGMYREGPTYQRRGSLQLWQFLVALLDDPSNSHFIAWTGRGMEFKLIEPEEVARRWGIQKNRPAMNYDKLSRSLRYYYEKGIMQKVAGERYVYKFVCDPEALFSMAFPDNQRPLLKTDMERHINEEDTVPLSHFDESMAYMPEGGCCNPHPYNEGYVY
Sequence of ELF1 (P32519 whole entry): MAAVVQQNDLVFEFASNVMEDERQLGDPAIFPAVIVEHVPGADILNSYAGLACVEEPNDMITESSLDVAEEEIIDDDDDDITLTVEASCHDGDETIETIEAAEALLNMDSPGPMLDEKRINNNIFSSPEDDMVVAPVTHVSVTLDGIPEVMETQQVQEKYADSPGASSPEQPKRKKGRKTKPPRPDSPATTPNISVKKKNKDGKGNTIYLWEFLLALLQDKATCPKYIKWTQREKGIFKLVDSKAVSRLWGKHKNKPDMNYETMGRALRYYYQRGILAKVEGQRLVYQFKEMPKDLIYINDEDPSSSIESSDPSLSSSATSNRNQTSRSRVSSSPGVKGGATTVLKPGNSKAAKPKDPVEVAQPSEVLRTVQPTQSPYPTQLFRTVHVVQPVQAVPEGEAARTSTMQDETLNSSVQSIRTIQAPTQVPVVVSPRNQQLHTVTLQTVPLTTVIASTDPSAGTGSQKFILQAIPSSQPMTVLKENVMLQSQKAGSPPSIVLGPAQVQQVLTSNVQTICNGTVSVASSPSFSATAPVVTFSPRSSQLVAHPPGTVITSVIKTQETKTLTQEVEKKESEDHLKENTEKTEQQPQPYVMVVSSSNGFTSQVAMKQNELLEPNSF
Sequence of ELF4 (Q99607 whole entry): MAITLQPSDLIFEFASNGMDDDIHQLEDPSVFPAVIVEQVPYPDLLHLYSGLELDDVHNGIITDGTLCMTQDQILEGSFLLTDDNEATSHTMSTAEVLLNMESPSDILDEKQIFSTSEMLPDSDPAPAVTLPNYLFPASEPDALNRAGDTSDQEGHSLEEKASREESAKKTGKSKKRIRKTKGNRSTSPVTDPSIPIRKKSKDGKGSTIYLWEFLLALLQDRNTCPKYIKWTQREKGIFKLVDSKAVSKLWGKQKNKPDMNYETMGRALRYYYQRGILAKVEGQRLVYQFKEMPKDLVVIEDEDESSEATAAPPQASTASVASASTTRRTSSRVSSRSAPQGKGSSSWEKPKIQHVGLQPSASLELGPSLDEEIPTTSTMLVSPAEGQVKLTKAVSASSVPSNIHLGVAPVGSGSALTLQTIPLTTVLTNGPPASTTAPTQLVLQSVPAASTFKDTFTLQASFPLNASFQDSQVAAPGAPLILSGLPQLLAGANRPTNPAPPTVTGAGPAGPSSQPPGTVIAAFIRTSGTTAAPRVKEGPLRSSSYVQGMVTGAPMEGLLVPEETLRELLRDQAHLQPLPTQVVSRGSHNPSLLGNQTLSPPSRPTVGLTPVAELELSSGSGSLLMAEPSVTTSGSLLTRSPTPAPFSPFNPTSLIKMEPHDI
Sequence of ETV5 (P41161 whole entry): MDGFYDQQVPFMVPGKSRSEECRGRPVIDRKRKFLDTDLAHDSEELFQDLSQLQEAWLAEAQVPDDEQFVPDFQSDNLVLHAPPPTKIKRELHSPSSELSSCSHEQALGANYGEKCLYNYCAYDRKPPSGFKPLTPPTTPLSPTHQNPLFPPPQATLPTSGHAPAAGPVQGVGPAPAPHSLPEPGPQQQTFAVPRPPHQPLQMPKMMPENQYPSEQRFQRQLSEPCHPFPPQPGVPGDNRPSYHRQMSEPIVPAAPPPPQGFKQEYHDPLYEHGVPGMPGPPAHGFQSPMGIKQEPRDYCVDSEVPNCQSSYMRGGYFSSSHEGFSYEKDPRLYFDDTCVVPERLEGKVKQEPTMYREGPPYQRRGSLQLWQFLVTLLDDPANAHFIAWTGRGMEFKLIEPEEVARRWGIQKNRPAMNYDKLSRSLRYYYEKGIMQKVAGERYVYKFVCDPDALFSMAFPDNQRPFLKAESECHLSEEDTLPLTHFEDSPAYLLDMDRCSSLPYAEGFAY

Turning to CGGCCT, the binding signal in the assay with FLI1 was 1.22 fold enrichment (6-mer frequency, TF over GST control); with ELK1, 1.15 fold enrichment (6-mer frequency, TF over GST control); in the assay with GABPA it was 1.16 fold enrichment (6-mer frequency, TF over GST control); in the assay with ERG, 1.17 fold enrichment (6-mer frequency, TF over GST control); in the assay with ELF1, 1.1 fold enrichment (6-mer frequency, TF over GST control); with EHF, 1.08 fold enrichment (6-mer frequency, TF over GST control). The binding signal with SPIB was 1.02 fold enrichment (6-mer frequency, TF over GST control); with FEV, 1.17 fold enrichment (6-mer frequency, TF over GST control); in the assay with ETV5, 1.14 fold enrichment (6-mer frequency, TF over GST control); with SPIC, 1.14 fold enrichment (6-mer frequency, TF over GST control); with ELF4, 1.12 fold enrichment (6-mer frequency, TF over GST control); with ETV1, 1.05 fold enrichment (6-mer frequency, TF over GST control). The binding signal is 1.06 fold enrichment (6-mer frequency, TF over GST control) with ERF; 1.07 fold enrichment (6-mer frequency, TF over GST control) with ETV3L; 1.06 fold enrichment (6-mer frequency, TF over GST control) with ETS2; 1.12 fold enrichment (6-mer frequency, TF over GST control) with SPDEF; 1.18 fold enrichment (6-mer frequency, TF over GST control) with ETV3.
